Data published in publication PMC8769072, “Proteome‐scale mapping of binding sites in the unstructured regions of the human proteome” (Molecular Systems Biology, 2022).

Molecular target: MAP1LC3A 2-121, Q9H492

Selected by phage display, active:
RGGGSVGSDVGQRLPV [KCNT1, Q5JUK3] confidence 2
NLAPSDEESSWTTLSQ [APBB2, Q92870] confidence 2
WRDMTTITEDEISKLR [CACTIN, Q8WUQ7] confidence 2
SPNREWEVLQPAPHQV [NCOR1, O75376] confidence 3
GWETVEMHPAYTEEEL [NUCB1, Q02818] confidence 2
TVNEWAHLQEDTNSHI [ANKRD62, A6NC57] confidence 4
TENDDFAILFAPKAAM [ATG2B, Q96BY7] confidence 3
WVWLGNEAELLESMGD [TMEM132C, Q8N3T6] confidence 4
LEDSFAHLQLSGDNTA [RNF146, Q9NTX7] confidence 3
DFTFLRPLSVQQPTAL [PCDHGC5, Q9Y5F6] confidence 3
TDTHWTDLTHLIEKLK [TRIM59, Q8IWR1] confidence 3
WEEFESLQKQEVKNLH [PTPN6, P29350] confidence 2
FPSSGFTDLAEIVSRI [PNPLA6, Q8IY17] confidence 3
EWQHLDSAQRTPYRDM [ZNF487, B1APH4] confidence 2
DLTESSSMVDGDWTMV [RIC1, Q4ADV7] confidence 4
WEDLEARINAENEVPI [CEP170B, Q9Y4F5] confidence 2
GWDYGIGGGWDHISVR [TECPR1, Q7Z6L1] confidence 2
VLASMKNTYEVLDFLG [HIPK3, Q9H422] confidence 2
HLGEWGHLDPAEENLK [ZSCAN18, Q8TBC5] confidence 2
PQALERADGSWAWVVL [SLC16A5, O15375] confidence 3
MVEAGGLLEKWTLLEE [APOBR, Q0VD83] confidence 4
DGDTLDSDEFAILDAP [ATG2A, Q2TAZ0] confidence 4
GPEAASGEWELLRLDS [ESPL1, Q14674] confidence 2
YELLTENDMLPNMRIG [JAK2, O60674] confidence 2
TAQQLETTTERWLVID [CC2D1A, Q6P1N0] confidence 3
ANGWQIISSSSGATPT [SP1, P08047] confidence 4
HDDFVMIDFKPAFSKD [ATG13, O75143] confidence 3
QVDEVTDLLASFTSLS [ANKRD54, Q6NXT1] confidence 3
WATIEPAPDAASLLAS [AKAP13, Q12802] confidence 3
RQEEKQVLLQADWTLL [ZNF579, Q8NAF0] confidence 2
QGSRQDSWEVVEGLRG [OSBPL3, Q9H4L5] confidence 2

Molecular target: MAP1LC3B 2-119, Q9GZQ8

Selected by phage display, active:
WVWLGNEAELLESMGD [TMEM132C, Q8N3T6] confidence 3
DLTESSSMVDGDWTMV [RIC1, Q4ADV7] confidence 4
PQALERADGSWAWVVL [SLC16A5, O15375] confidence 3
YELLTENDMLPNMRIG [JAK2, O60674] confidence 2
